The source of these data is PMC5540273 (PLoS ONE, 2017).
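Note: KINOMEscan kinase panel screen.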

The first assay has as its system ULK3. To be noted: concentration: 1 μM,replicates: in singlicate; n = 1.
`CS(=O)c1ccc(-c2coc3ccc(-c4n[nH]c(=O)o4)cc23)cc1` (stereo not drawn): the “%Inh” value is 0%. Same read-out and setting: in the case of `Cn1ccc2ncnc(Oc3ccc(NC(=O)Nc4ccnc(C(F)(F)F)c4)c(Cl)c3)c21` it was 0%; in that of `CN1CCN(CCCNc2nccc(-c3c(-c4ccc(F)cc4)nn4cc(C(N)=O)ccc34)n2)CC1` [GW622475], 0%. For the compound `O=C(NOCC1CC1)c1cc(Br)c(F)c(F)c1Nc1ccc(I)cc1Cl`, the “%Inh” value is listed as 10%. Consider `COc1cccc(CNC(=O)NC2CCN(c3ccnc(Nc4cc(OC)c(OC)c(OC)c4)n3)C2)c1` (stereo not drawn) [GSK1379765], for which the “%Inh” value came out at 90%. The same measure, in the same setting: in the case of `COc1cc(Nc2nccc(N3CCC(NC(=O)c4cccc(C#N)c4)C3)n2)cc(OC)c1OC` (stereo not drawn) [GSK1379751] it was 96.7%; in that of `COC(=O)c1cccc(NC(=O)NC2CCN(c3ccnc(NCc4ccc(F)cc4)n3)CC2)c1` [GSK1379860], 15%. On the same count and under the same terms, for `Cn1ccc2ncnc(Oc3ccc(NC(=O)Nc4cc(C(C)(C)C)on4)c(Cl)c3)c21` the value was 16%.

`O=C1NCCc2[nH]c(-c3ccncc3)cc21`: the “%Inh” value was found to be 18%. `Nc1nccc(-c2ccc3c(N)n[nH]c3c2)n1` [GSK1034945]: the “%Inh” value stood at 4%. The same measure, in the same setting: in the case of `CC(=O)Nc1ccc(-c2cc3ncnc(SCC(=O)O)c3s2)cc1` it was 15%. On the same count and under the same terms, for `NC(=O)c1ccc(-c2cc3ncnc(SCC(=O)O)c3s2)cc1` the value was 11%; for `Cc1cccc(-c2nc(Nc3ccncc3)c3sccc3n2)n1` [GW869641], 45%; for `Cn1ccc2ncnc(Oc3ccc(NC(=O)Nc4cncc(C(F)(F)F)c4)c(Cl)c3)c21`, 99.9%. On to `OCCn1cc(-c2cnc3nnn(Cc4ccc5ncccc5c4)c3n2)cn1`, for which the “%Inh” value came out at 0%. Still for that read-out and setting: for `C[C@@H]1CNc2c(sc3ccc4nc(-c5ccc(O)cc5)ccc4c23)C(=O)N1` the value was 24%; for `FC(F)(F)c1cc(Br)cc(Nc2nccc(-c3cnn4ncccc34)n2)c1` [GW810578], 12%; for `NC(=O)Nc1sc(-c2ccc(F)cc2)cc1C(N)=O` [GW789449], 55%. On to `c1ccc(Oc2ccc(Nc3ccnc4ccc(-c5ccccn5)cc34)cc2)cc1` [GW407034], for which the “%Inh” value is on record as 5%. Still for that read-out and setting: for `CCn1c(-c2nonc2N)nc2cncc(CNC3CCNCC3)c21.Cl` [SB-747651] the value was 6%; for `CN(c1ccccc1CNc1nc(Nc2ccc3c(c2)CC(=O)N3)ncc1C(F)(F)F)S(C)(=O)=O`, 40%.

Consider `Cc1ccc(C(=O)Nc2ccc(Oc3ccc4nc(NC(=O)C5CC5)cn4c3)c(F)c2)c(=O)n1-c1ccccc1`, for which the “%Inh” value was found to be 7%. On the same count and under the same terms, for `C[C@@H](Oc1cc(-n2cnc3ccc(-c4ccncc4)cc32)sc1C(N)=O)c1ccccc1Cl` [GSK483724] the value was 7%.

The test system of the next assay is T1, VEGFR2.
T1 construct: gene KDR
To be noted: concentration: 1 μM,replicates: in singlicate; n = 1.
As for `CS(=O)(=O)Nc1ccc(-c2ccnc3[nH]ccc23)cc1` [GSK993273], the “%Inh” value turned out to be 48%. Still for that read-out and setting: for `O=C(NCC1CC1)c1ccc(-c2cc(C(=O)NC3CC3)ccc2F)cc1` [GW810445] the value was 0%. Same read-out and setting: for `Cc1cccc2c(-c3ccncc3)c(-c3ccc(F)cc3)nn12.Cl` [GW461487] the value was 0%; for `Cn1ccc2ncnc(Oc3ccc(NC(=O)Nc4cnn(C(C)(C)C)c4)c(Cl)c3)c21`, 99.1%.

As for `Cn1cc(-c2cccc3c(N)c(C(N)=O)nnc23)cn1`, the “%Inh” value turned out to be 13%. Same read-out and setting: in the case of `C[C@@H]1CCN(C(=O)N2CCCC2)C[C@@H]1N(C)c1ncnc2[nH]ccc12` it was 49%; in that of `Cl.Nc1n[nH]c2cc(-c3ccccn3)ccc12` [GSK2189892], 0%; in that of `Cl.c1ccc(Oc2ccc(Nc3ccnc4cc(-c5ccc(CN6CCNCC6)o5)ccc34)cc2)nc1` [GW567142], 25%.

`CCNCC(Cc1ccccc1)NC(=O)c1cc(Br)c(-c2ccnc3[nH]ccc23)s1.Cl.Cl` (stereo not drawn) [GSK1383280]: the “%Inh” value turned out to be 36%. For the compound `Cc1ccc(Nc2ccnc(Nc3ccc4c(c3)CS(=O)(=O)C4)n2)cc1O.Cl` [GW579362], the “%Inh” value was 93.6%.

As to `COc1cccc(C2=C(Nc3cccc(Cl)c3)C(=O)NC2=O)c1` [SB-341556], the “%Inh” value was found to be 0%. For `CCN1CCN(CCCC(=O)Nc2n[nH]c3nc(-c4ccc(O)cc4)c(Br)cc23)CC1` [SB-731579], the “%Inh” value came out at 0%.

With `CSc1nccc(-c2c(-c3ccc(F)cc3)ncn2CCCN2CCOCC2)n1.Cl` [SB-217146], the “%Inh” value came to 7%. The same measure, in the same setting: for `COc1cc2nccc(Nc3ccc(Oc4ccccc4)cc3)c2cc1OC.Cl` [GI261656] the value was 23%; for `CS(=O)c1ccc(-c2coc3ccc(-c4n[nH]c(=O)o4)cc23)cc1` (stereo not drawn), 17%.

As for `Cn1ccc2ncnc(Oc3ccc(NC(=O)Nc4ccnc(C(F)(F)F)c4)c(Cl)c3)c21`, the “%Inh” value turned out to be 98.5%.

As to `CN1CCN(CCCNc2nccc(-c3c(-c4ccc(F)cc4)nn4cc(C(N)=O)ccc34)n2)CC1` [GW622475], the “%Inh” value came to 9%. On to `O=C(NOCC1CC1)c1cc(Br)c(F)c(F)c1Nc1ccc(I)cc1Cl`, for which the “%Inh” value is on record as 0%. Still for that read-out and setting: for `COc1cccc(CNC(=O)NC2CCN(c3ccnc(Nc4cc(OC)c(OC)c(OC)c4)n3)C2)c1` (stereo not drawn) [GSK1379765] the value was 13%; for `COc1cc(Nc2nccc(N3CCC(NC(=O)c4cccc(C#N)c4)C3)n2)cc(OC)c1OC` (stereo not drawn) [GSK1379751], 0%; for `COC(=O)c1cccc(NC(=O)NC2CCN(c3ccnc(NCc4ccc(F)cc4)n3)CC2)c1` [GSK1379860], 8%. For the compound `Cn1ccc2ncnc(Oc3ccc(NC(=O)Nc4cc(C(C)(C)C)on4)c(Cl)c3)c21`, the “%Inh” value was determined as 97.5%. Same read-out and setting: for `O=C1NCCc2[nH]c(-c3ccncc3)cc21` the value was 25%; for `Nc1nccc(-c2ccc3c(N)n[nH]c3c2)n1` [GSK1034945], 0%. The same measure, in the same setting: in the case of `CC(=O)Nc1ccc(-c2cc3ncnc(SCC(=O)O)c3s2)cc1` it was 27%; in that of `NC(=O)c1ccc(-c2cc3ncnc(SCC(=O)O)c3s2)cc1`, 0%.

`Cc1cccc(-c2nc(Nc3ccncc3)c3sccc3n2)n1` [GW869641]: the “%Inh” value came to 35%. Same read-out and setting: in the case of `Cn1ccc2ncnc(Oc3ccc(NC(=O)Nc4cncc(C(F)(F)F)c4)c(Cl)c3)c21` it was 98.5%. Same read-out and setting: for `OCCn1cc(-c2cnc3nnn(Cc4ccc5ncccc5c4)c3n2)cn1` the value was 0%.

For the compound `C[C@@H]1CNc2c(sc3ccc4nc(-c5ccc(O)cc5)ccc4c23)C(=O)N1`, the “%Inh” value was determined as 11%. Same read-out and setting: for `FC(F)(F)c1cc(Br)cc(Nc2nccc(-c3cnn4ncccc34)n2)c1` [GW810578] the value was 40%; for `NC(=O)Nc1sc(-c2ccc(F)cc2)cc1C(N)=O` [GW789449], 19%; for `c1ccc(Oc2ccc(Nc3ccnc4ccc(-c5ccccn5)cc34)cc2)cc1` [GW407034], 0%. Turning to `CCn1c(-c2nonc2N)nc2cncc(CNC3CCNCC3)c21.Cl` [SB-747651], the “%Inh” value is recorded as 0%. On the same count and under the same terms, in the case of `CN(c1ccccc1CNc1nc(Nc2ccc3c(c2)CC(=O)N3)ncc1C(F)(F)F)S(C)(=O)=O` it was 28%. On the same count and under the same terms, in the case of `Cc1ccc(C(=O)Nc2ccc(Oc3ccc4nc(NC(=O)C5CC5)cn4c3)c(F)c2)c(=O)n1-c1ccccc1` it was 99.1%. Still for that read-out and setting: for `C[C@@H](Oc1cc(-n2cnc3ccc(-c4ccncc4)cc32)sc1C(N)=O)c1ccccc1Cl` [GSK483724] the value was 8%.
